In PubChem BioAssay AID504697 (The Scripps Research Institute Molecular Screening Center, 2011):
Values without a mark were called inactive. The source made the active and inactive calls.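 How the source made its calls: active means EC50 at or below 10 µM; inactive means EC50 above 10 µM.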

Experiment: compound autofluorescence in calcium buffer – biochemical, fluorescence, no RTF in test wells, artefact control for cardiac thin filament activator project, dose response (AID 504697);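 further: emission near 535 nm under roughly 485 nm excitation as for IANBD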
Conditions: compound-only fluorescence in RTF assay buffer with Ca2+ (no RTF in test wells), artifact counterscreen

Row | Structure (SMILES) | EC50
1 | Cn1cc(/C=C2\SC(=S)N(NC(=O)c3ccccc3)C2=O)c2ccccc21 | 9.01 µM (active)
2 | Cc1ccc(C)c(N2CCN(C(=O)CN3C(=S)NC(C)(C)CC3C)CC2)c1 (stereo not given) | > 71.5 µM
3 | N=c1c2c(ncn1Cc1ccco1)Oc1cc(O)ccc1C2c1ccccc1 (stereo not given) | > 71.4 µM
4 | O=C(CSc1nc2ncc(Br)cc2[nH]1)c1cccc([N+](=O)[O-])c1 | > 71.5 µM
5 | O=C(/C=C/c1nc2ccccc2s1)N1CCCCCC1 | > 71.5 µM
6 | CCN(CC)CCN1C(=O)c2cccc3cc(N)cc(c23)C1=O | 49.2 µM
7 | Cc1ccc(NC(=O)CN(C)c2ccc(S(=O)(=O)N3CCCC3)cn2)cc1 | > 71.5 µM
8 | COc1ccccc1C(=O)Oc1ccc2c(c1)O/C(=C\c1ccncc1)C2=O | 30.9 µM
9 | O=[n+]1c2c(n([O-])c3ccccc31)CCC2 | > 71.5 µM
10 | CC(COC(=O)c1ccccc1)(COC(=O)c1ccccc1)/[N+]([O-])=C/c1ccccc1 | > 71.5 µM
11 | Fc1ccc(CNC(=S)NCc2ccc(F)cc2)cc1 | > 71.5 µM
12 | Cc1ccc(S(=O)(=O)NCCCCCC(=O)Nc2ccccc2C)cc1 | > 71.5 µM
13 | COc1cccc(CC(NC(C)=O)C(=O)NC2CCN(c3nc(C)cc(C)c3C#N)CC2)c1OC (stereo not given) | > 71.5 µM
14 | CCN1/C(=C/c2ccc3cc(C)ccc3[n+]2CC)Sc2ccccc21 | > 71.4 µM
15 | CN(CC(=O)NCc1ccco1)S(=O)(=O)c1cccc2cccnc12 | > 71.5 µM
